According to PubChem BioAssay (NCATS):
Inconclusive results are not listed. Active and inactive are the calls of the source. Unless noted, calls follow the shape of the dose curve; as a rule, active = well fitted curve in the direction sought with a large enough effect; inconclusive = small, poorly fitted or top-dose-only effect, or another doubt; inactive = no such curve, though single readings can be large; an effect the other way counts as inactive or inconclusive.

Assays:
[1] = molecular target: ATP-dependent 6-phosphofructokinase (Trypanosoma brucei brucei) (UniProt O15648); test: qHTS Assay to Find Inhibitors of T. brucei phosphofructokinase: hit validation (AID 492961);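 also: luminescence reports ADP formed as PFK phosphorylates fructose-6-phosphate with ATP; % is scaled to controls: 0 for no effect and ±100 for the full control effect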
ATP-dependent 6-phosphofructokinase (Trypanosoma brucei brucei), sequence (O15648 whole entry, looked up): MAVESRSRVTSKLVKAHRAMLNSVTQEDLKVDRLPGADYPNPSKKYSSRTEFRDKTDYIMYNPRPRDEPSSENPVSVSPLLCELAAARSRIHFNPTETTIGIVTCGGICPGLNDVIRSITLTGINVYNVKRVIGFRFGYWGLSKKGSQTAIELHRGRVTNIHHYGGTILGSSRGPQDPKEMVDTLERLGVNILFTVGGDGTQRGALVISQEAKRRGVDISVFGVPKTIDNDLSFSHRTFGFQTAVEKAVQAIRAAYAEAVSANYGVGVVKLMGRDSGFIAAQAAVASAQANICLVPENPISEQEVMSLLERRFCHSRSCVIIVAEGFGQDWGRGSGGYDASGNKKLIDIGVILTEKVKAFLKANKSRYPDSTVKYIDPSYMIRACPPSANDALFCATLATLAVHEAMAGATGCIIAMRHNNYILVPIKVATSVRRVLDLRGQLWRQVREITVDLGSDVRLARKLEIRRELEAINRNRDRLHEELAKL
Outline: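 In this biochemical qHTS validation, titrated compounds were tested against 1.25 nM PFK with 0.1 mM ATP and 0.5 mM F6P. Percent activity came from controls lacking or containing enzyme.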

[2] = molecular target: Ubiquitin carboxyl-terminal hydrolase 1 (Homo sapiens) (UniProt O94782); test: Inhibitors of USP1/UAF1: Pilot qHTS (AID 504865);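 also: rhodamine fluorescence freed from ubiquitin-rhodamine substrate followed over time; top concentration of the series differs between compounds; % is scaled to controls: 0 for no effect and ±100 for the full control effect; nearly all actives have a fitted effect of over 35% in size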
Ubiquitin carboxyl-terminal hydrolase 1 (Homo sapiens), sequence (O94782 whole entry, looked up): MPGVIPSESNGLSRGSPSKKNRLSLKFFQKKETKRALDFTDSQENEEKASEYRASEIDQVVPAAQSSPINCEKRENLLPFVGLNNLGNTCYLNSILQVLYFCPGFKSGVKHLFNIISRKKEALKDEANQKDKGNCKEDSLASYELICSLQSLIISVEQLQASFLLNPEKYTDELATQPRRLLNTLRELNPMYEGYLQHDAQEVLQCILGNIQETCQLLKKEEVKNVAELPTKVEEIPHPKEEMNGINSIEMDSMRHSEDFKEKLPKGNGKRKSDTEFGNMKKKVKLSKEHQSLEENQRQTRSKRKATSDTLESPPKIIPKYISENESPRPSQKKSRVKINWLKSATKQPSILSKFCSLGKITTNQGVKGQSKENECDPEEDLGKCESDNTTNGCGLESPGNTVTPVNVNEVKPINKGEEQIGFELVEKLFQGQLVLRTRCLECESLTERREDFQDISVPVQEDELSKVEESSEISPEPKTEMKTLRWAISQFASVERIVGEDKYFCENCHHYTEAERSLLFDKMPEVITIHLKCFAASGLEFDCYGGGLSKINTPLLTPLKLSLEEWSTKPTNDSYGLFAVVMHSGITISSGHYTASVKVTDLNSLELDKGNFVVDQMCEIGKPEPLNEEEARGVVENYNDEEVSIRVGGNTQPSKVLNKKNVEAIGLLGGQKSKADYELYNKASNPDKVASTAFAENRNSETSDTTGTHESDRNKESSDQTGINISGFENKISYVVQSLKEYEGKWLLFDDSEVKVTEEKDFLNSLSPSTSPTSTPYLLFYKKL
Outline: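 In 50mM HEPES pH 7.8 containing 0.5mM EDTA, 1mM TCEP, 0.1 mg/ml BSA and 0.01% Tween-20, 1nM USP1/UAF1 is exposed to compound for 15 min, then Ub-Rho (150nM final) is added and fluorescence is read over time.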

[3] = molecular target: Luciferin 4-monooxygenase (Photinus pyralis) (UniProt P08659); test: Biochemical firefly luciferase enzyme assay for NPC (AID 624030);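 also: purified P. pyralis luciferase at 10 nM with luciferin and ATP substrate; 0% = DMSO and -100% = full luciferase inhibition by PTC124 control; nearly all actives have a fitted effect of over 70% in size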
Luciferin 4-monooxygenase (Photinus pyralis), sequence (P08659 whole entry, looked up): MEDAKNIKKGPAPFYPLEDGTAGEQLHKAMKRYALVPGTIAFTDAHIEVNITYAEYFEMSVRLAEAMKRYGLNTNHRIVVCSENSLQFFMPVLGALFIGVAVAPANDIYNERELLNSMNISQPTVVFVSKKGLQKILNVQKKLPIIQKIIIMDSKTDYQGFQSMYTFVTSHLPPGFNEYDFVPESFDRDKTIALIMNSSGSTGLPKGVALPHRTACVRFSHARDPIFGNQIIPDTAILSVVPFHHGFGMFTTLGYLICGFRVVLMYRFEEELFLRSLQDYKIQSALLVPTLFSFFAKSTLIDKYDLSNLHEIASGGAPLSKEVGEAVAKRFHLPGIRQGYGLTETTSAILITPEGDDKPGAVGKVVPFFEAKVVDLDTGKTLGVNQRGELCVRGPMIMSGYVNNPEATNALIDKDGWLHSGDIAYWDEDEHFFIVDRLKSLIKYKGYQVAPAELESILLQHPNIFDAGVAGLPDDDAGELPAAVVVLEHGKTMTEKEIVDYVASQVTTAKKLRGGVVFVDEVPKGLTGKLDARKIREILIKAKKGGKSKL
Outline: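 Direct inhibition of firefly luciferase enzyme (10 nM final, 50 mM Tris Acetate) assessed by luminescence within 5 minutes. Percent activity scaled between DMSO and PTC124 positive control, with concentration-effect curves classified by fit quality and response.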

[4] = S16 Schwann cell viability assay (CellTiter-Glo assay) (AID 624031);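 also: cellular ATP luminescence as a viability measure; plate controls were DMSO-treated cells for no effect and cell-free wells for full effect; nearly all actives have a fitted effect of over 70% in size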
Outline: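 Native S16 rat Schwann cells in DMEM/10% FBS without phenol red were incubated overnight, then exposed to compounds for 24 h at 37 °C/5% CO2. Viability was read as ATP luminescence (CellTiter-Glo), normalized to no-cell wells and DMSO (0%).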

[5] = S16 Schwann cell PMP22 intronic element firefly luciferase assay (AID 624032);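 also: plate controls were DMSO for no effect and PTC124 positive control mean for full effect; nearly all actives have a fitted effect of over 30% in size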
Outline: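 Luciferase reporter of PMP22 intronic-element expression in stably transfected S16 rat Schwann cells, read by ONE-Glo luminescence after 24 h compound exposure at 37 C. Activity scaled between DMSO (0%) and positive-control PTC124; concentration-effect curves quality-classified.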

[6] = S16 Schwann cell PMP22 intronic element beta-lactamase assay (AID 624044; calls by dose curve;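 also: 0% = DMSO and -100% = potassium clavulanate positive control; nearly all actives have a fitted effect of over 15% in size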); settings: S16 rat Schwann cells, PMP22 element beta-lactamase FRET, 24 h; ratio activity, negative = inhibition: at 38.3 µM (top of the series)
Outline: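 Rat S16 Schwann cells with beta-Lac driven by a PMP22 intronic element, compound-treated 24 h at 37 °C. LiveBLAzer FRET B/G read: 460 nm normalized to potassium clavulanate vs DMSO; 535 nm FRET as viability; concentration-effect curves classified.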

[7] = qHTS profiling for inhibitors of Plasmodium falciparum proliferation (AID 504749);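 also: 0% = DMSO vehicle and full inhibition = artemisinin control; nearly all actives have a fitted effect of over 60% in size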; settings: P. falciparum in erythrocytes, SYBR Green DNA, 72 h, at 28.7 µM (top of the series)
Outline: (§1)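 Infected RBCs, 0.3% parasitemia/2.5% Hct final; cpd 72 h, 37 C, 5% CO2; lysis buffer with saponin/triton/SYBR Green I, o/n RT dark; FI 485/535; norm. to artemisinin (0.29 uM) and DMSO.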

3D7 = test: as above; settings: P. falciparum in erythrocytes, SYBR Green DNA, 72 h; series mostly up to 28.7 µM
Outline: as §1

7G8 = test: as above; settings: P. falciparum in erythrocytes, SYBR Green DNA, 72 h; series mostly up to 28.7 µM
Outline: as §1

AA1029 = test: as above; settings: P. falciparum in erythrocytes, SYBR Green DNA, 72 h; series mostly up to 28.7 µM
Outline: as §1

AS120 = test: as above; settings: P. falciparum in erythrocytes, SYBR Green DNA, 72 h; series mostly up to 28.7 µM
Outline: as §1

ATS189 = test: as above; settings: P. falciparum in erythrocytes, SYBR Green DNA, 72 h; series mostly up to 28.7 µM
Outline: as §1

ATS95 = test: as above; settings: P. falciparum in erythrocytes, SYBR Green DNA, 72 h; series mostly up to 28.7 µM
Outline: as §1

C2A = test: as above; settings: P. falciparum in erythrocytes, SYBR Green DNA, 72 h; series mostly up to 28.7 µM
Outline: as §1

CP185 = test: as above; settings: P. falciparum in erythrocytes, SYBR Green DNA, 72 h; series mostly up to 28.7 µM
Outline: as §1

CP191 = test: as above; settings: P. falciparum in erythrocytes, SYBR Green DNA, 72 h; series mostly up to 28.7 µM
Outline: as §1

CP192 = test: as above; settings: P. falciparum in erythrocytes, SYBR Green DNA, 72 h; series mostly up to 28.7 µM
Outline: as §1

CP194 = test: as above; settings: P. falciparum in erythrocytes, SYBR Green DNA, 72 h; series mostly up to 28.7 µM
Outline: as §1

CP201 = test: as above; settings: P. falciparum in erythrocytes, SYBR Green DNA, 72 h; series mostly up to 28.7 µM
Outline: as §1

CP203 = test: as above; settings: P. falciparum in erythrocytes, SYBR Green DNA, 72 h; series mostly up to 28.7 µM
Outline: as §1

CP211 = test: as above; settings: P. falciparum in erythrocytes, SYBR Green DNA, 72 h; series mostly up to 28.7 µM
Outline: as §1

CP215 = test: as above; settings: P. falciparum in erythrocytes, SYBR Green DNA, 72 h; series mostly up to 28.7 µM
Outline: as §1

CP217 = test: as above; settings: P. falciparum in erythrocytes, SYBR Green DNA, 72 h; series mostly up to 28.7 µM
Outline: as §1

CP237 = test: as above; settings: P. falciparum in erythrocytes, SYBR Green DNA, 72 h; series mostly up to 28.7 µM
Outline: as §1

CP238 = test: as above; settings: P. falciparum in erythrocytes, SYBR Green DNA, 72 h; series mostly up to 28.7 µM
Outline: as §1

CP247 = test: as above; settings: P. falciparum in erythrocytes, SYBR Green DNA, 72 h; series mostly up to 28.7 µM
Outline: as §1

CP250 = test: as above; settings: P. falciparum in erythrocytes, SYBR Green DNA, 72 h; series mostly up to 28.7 µM
Outline: as §1

CP252 = test: as above; settings: P. falciparum in erythrocytes, SYBR Green DNA, 72 h; series mostly up to 28.7 µM
Outline: as §1

CP256 = test: as above; settings: P. falciparum in erythrocytes, SYBR Green DNA, 72 h; series mostly up to 28.7 µM
Outline: as §1

CP260 = test: as above; settings: P. falciparum in erythrocytes, SYBR Green DNA, 72 h; series mostly up to 28.7 µM
Outline: as §1

CP262 = test: as above; settings: P. falciparum in erythrocytes, SYBR Green DNA, 72 h; series mostly up to 28.7 µM
Outline: as §1

CP265 = test: as above; settings: P. falciparum in erythrocytes, SYBR Green DNA, 72 h; series mostly up to 28.7 µM
Outline: as §1

CP266 = test: as above; settings: P. falciparum in erythrocytes, SYBR Green DNA, 72 h; series mostly up to 28.7 µM
Outline: as §1

CP268 = test: as above; settings: P. falciparum in erythrocytes, SYBR Green DNA, 72 h; series mostly up to 28.7 µM
Outline: as §1

CP269 = test: as above; settings: P. falciparum in erythrocytes, SYBR Green DNA, 72 h; series mostly up to 28.7 µM
Outline: as §1

CP286 = test: as above; settings: P. falciparum in erythrocytes, SYBR Green DNA, 72 h; series mostly up to 28.7 µM
Outline: as §1

CP291 = test: as above; settings: P. falciparum in erythrocytes, SYBR Green DNA, 72 h; series mostly up to 28.7 µM
Outline: as §1

CP297 = test: as above; settings: P. falciparum in erythrocytes, SYBR Green DNA, 72 h; series mostly up to 28.7 µM
Outline: as §1

CP305 = test: as above; settings: P. falciparum in erythrocytes, SYBR Green DNA, 72 h; series mostly up to 28.7 µM
Outline: as §1

CP315 = test: as above; settings: P. falciparum in erythrocytes, SYBR Green DNA, 72 h; series mostly up to 28.7 µM
Outline: as §1

CP325 = test: as above; settings: P. falciparum in erythrocytes, SYBR Green DNA, 72 h; series mostly up to 28.7 µM
Outline: as §1

CP329 = test: as above; settings: P. falciparum in erythrocytes, SYBR Green DNA, 72 h; series mostly up to 28.7 µM
Outline: as §1

CP335 = test: as above; settings: P. falciparum in erythrocytes, SYBR Green DNA, 72 h; series mostly up to 28.7 µM
Outline: as §1

DFO2036 = test: as above; settings: P. falciparum in erythrocytes, SYBR Green DNA, 72 h; series mostly up to 28.7 µM
Outline: as §1

DIV14 = test: as above; settings: P. falciparum in erythrocytes, SYBR Green DNA, 72 h; series mostly up to 28.7 µM
Outline: as §1

DIV17 = test: as above; settings: P. falciparum in erythrocytes, SYBR Green DNA, 72 h; series mostly up to 28.7 µM
Outline: as §1

DIV30 = test: as above; settings: P. falciparum in erythrocytes, SYBR Green DNA, 72 h; series mostly up to 28.7 µM
Outline: as §1

Dd2 = test: as above; settings: P. falciparum in erythrocytes, SYBR Green DNA, 72 h; series mostly up to 28.7 µM
Outline: as §1

ECU = test: as above; settings: P. falciparum in erythrocytes, SYBR Green DNA, 72 h; series mostly up to 28.7 µM
Outline: as §1

FAB9 = test: as above; settings: P. falciparum in erythrocytes, SYBR Green DNA, 72 h; series mostly up to 28.7 µM
Outline: as §1

GB4 = test: as above; settings: P. falciparum in erythrocytes, SYBR Green DNA, 72 h; series mostly up to 28.7 µM
Outline: as §1

HB3 = test: as above; settings: P. falciparum in erythrocytes, SYBR Green DNA, 72 h; series mostly up to 28.7 µM
Outline: as §1

ICS = test: as above; settings: P. falciparum in erythrocytes, SYBR Green DNA, 72 h; series mostly up to 28.7 µM
Outline: as §1

JCK = test: as above; settings: P. falciparum in erythrocytes, SYBR Green DNA, 72 h; series mostly up to 28.7 µM
Outline: as §1

N140 = test: as above; settings: P. falciparum in erythrocytes, SYBR Green DNA, 72 h; series mostly up to 28.7 µM
Outline: as §1

P93_24 = test: as above; settings: P. falciparum in erythrocytes, SYBR Green DNA, 72 h; series mostly up to 28.7 µM
Outline: as §1

P94_40 = test: as above; settings: P. falciparum in erythrocytes, SYBR Green DNA, 72 h; series mostly up to 28.7 µM
Outline: as §1

PAD = test: as above; settings: P. falciparum in erythrocytes, SYBR Green DNA, 72 h; series mostly up to 28.7 µM
Outline: as §1

PC15 = test: as above; settings: P. falciparum in erythrocytes, SYBR Green DNA, 72 h; series mostly up to 28.7 µM
Outline: as §1

PC26 = test: as above; settings: P. falciparum in erythrocytes, SYBR Green DNA, 72 h; series mostly up to 28.7 µM
Outline: as §1

PC49 = test: as above; settings: P. falciparum in erythrocytes, SYBR Green DNA, 72 h; series mostly up to 28.7 µM
Outline: as §1

SC27B = test: as above; settings: P. falciparum in erythrocytes, SYBR Green DNA, 72 h; series mostly up to 28.7 µM
Outline: as §1

TAB109 = test: as above; settings: P. falciparum in erythrocytes, SYBR Green DNA, 72 h; series mostly up to 28.7 µM
Outline: as §1

TAB113 = test: as above; settings: P. falciparum in erythrocytes, SYBR Green DNA, 72 h; series mostly up to 28.7 µM
Outline: as §1

TAB165 = test: as above; settings: P. falciparum in erythrocytes, SYBR Green DNA, 72 h; series mostly up to 28.7 µM
Outline: as §1

W2 = test: as above; settings: P. falciparum in erythrocytes, SYBR Green DNA, 72 h; series mostly up to 28.7 µM
Outline: as §1

C=CCn1c(=O)n(C2OC(CO)C(O)C2O)c2nc(N)[nH]c(=O)c21 (configuration not stated)
inactive: Potency [1] | Potency [2] | Potency [3] | Potency [4] | Potency [5] | Potency [6] | activity, negative = inhibition ([7]; parasite line A) 5.09% | activity, negative = inhibition ([7]; parasite line B) -6.68% | Potency (3D7) | Potency (7G8) | Potency (AA1029) | Potency (AS120) | Potency (ATS189) | Potency (ATS95) | Potency (C2A) | Potency (CP185) | Potency (CP191) | Potency (CP192) | Potency (CP194) | Potency (CP201) | Potency (CP203) | Potency (CP211) | Potency (CP215) | Potency (CP217) | Potency (CP237) | Potency (CP238) | Potency (CP247) | Potency (CP250) | Potency (CP252) | Potency (CP256) | Potency (CP260) | Potency (CP262) | Potency (CP265) | Potency (CP266) | Potency (CP268) | Potency (CP269) | Potency (CP286) | Potency (CP291) | Potency (CP297) | Potency (CP305) | Potency (CP315) | Potency (CP325) | Potency (CP329) | Potency (CP335) | Potency (DFO2036) | Potency (DIV14) | Potency (DIV17) | Potency (DIV30) | Potency (Dd2) | Potency (ECU) | Potency (FAB9) | Potency (GB4) | Potency (HB3) | Potency (ICS) | Potency (JCK) | Potency (N140) | Potency (P93_24) | Potency (P94_40) | Potency (PAD) | Potency (PC15) | Potency (PC26) | Potency (PC49) | Potency (SC27B) | Potency (TAB109) | Potency (TAB113) | Potency (TAB165) | Potency (W2)
